Our source for the AC50 and outcome values is PubChem BioAssay (EPA / NIEHS).

Records with an inconclusive call do not appear. Calls of active or inactive are those of the source. The calls were made as follows: active = hit-call score of the fitted dose curve at least 0.9, where 1 is the maximum; inconclusive = response in the unintended direction; inactive = score below 0.9.

Chain of human Dopamine Receptor D4.4 (DRD4.4), DRD4 (gene 1815) (P21917 whole entry, looked up): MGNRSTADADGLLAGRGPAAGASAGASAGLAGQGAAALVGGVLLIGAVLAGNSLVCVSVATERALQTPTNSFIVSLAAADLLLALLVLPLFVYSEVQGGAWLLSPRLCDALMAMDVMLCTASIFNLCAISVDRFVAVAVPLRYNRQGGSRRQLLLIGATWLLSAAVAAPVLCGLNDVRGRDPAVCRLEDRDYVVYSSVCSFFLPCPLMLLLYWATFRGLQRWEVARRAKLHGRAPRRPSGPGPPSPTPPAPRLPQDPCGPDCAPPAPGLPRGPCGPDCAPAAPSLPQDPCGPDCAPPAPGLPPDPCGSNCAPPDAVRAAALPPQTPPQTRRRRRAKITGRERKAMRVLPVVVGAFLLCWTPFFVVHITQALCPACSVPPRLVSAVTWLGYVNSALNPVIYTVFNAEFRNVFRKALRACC
Chain of human Endothelin Receptor Type A (ETA), EDNRA (gene 1909) (P25101 whole entry, looked up): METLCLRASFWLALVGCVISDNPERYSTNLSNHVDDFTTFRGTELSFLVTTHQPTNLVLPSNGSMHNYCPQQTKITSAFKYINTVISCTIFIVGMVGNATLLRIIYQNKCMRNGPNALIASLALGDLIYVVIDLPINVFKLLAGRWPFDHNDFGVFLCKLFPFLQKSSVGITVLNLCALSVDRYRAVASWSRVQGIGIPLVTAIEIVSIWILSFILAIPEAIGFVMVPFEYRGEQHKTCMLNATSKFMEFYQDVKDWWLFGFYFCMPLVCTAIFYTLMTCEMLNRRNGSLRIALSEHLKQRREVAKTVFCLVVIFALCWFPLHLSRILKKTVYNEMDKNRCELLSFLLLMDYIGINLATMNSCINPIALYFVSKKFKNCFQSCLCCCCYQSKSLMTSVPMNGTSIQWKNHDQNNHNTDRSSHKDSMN
Chain of human Endothelin Receptor Type B (ETB), EDNRB (gene 1910) (P24530 whole entry, looked up): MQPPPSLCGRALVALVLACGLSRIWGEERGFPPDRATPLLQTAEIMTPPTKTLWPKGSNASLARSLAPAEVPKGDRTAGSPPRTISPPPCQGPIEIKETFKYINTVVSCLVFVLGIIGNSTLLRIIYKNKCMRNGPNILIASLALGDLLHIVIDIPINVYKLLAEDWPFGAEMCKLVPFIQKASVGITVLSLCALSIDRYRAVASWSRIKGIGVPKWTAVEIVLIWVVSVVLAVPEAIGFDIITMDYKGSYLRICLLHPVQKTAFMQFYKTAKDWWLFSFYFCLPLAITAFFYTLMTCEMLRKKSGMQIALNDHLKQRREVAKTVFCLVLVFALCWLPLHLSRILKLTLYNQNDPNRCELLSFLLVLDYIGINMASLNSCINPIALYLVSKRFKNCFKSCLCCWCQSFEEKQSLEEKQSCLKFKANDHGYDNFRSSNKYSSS
Chain of Type-1 angiotensin II receptor (Homo sapiens) (P30556 whole entry, looked up): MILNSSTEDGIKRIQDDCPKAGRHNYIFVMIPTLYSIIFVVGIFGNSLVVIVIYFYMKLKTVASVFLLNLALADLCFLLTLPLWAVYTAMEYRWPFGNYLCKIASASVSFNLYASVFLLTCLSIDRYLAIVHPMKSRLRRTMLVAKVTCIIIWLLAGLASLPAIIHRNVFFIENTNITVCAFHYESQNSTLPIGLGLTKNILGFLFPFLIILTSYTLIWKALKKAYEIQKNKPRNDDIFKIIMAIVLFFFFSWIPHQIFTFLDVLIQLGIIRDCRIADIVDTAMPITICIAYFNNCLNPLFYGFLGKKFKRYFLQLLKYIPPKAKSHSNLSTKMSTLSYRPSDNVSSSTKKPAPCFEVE
Chain of human Dopamine Receptor D2 (DRD2), DRD2 (gene 1813) (P14416 whole entry, looked up): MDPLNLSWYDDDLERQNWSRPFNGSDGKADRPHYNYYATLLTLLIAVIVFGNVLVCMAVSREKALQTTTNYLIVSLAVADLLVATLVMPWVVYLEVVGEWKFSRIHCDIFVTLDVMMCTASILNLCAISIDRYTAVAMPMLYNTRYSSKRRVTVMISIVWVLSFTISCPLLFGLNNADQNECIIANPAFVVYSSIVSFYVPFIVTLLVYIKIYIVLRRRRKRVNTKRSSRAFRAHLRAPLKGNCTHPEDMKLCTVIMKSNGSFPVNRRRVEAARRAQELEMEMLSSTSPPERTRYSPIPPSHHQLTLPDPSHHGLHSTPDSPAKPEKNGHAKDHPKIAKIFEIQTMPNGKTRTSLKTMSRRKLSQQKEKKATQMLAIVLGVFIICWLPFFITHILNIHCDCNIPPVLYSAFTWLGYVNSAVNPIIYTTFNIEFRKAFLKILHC

The first test deals with Type-1 angiotensin II receptor (Homo sapiens) (UniProt P30556). Nature of the test: NVS_GPCR_hAT1: NovaScreen (NVS) G Protein-Coupled Receptor Assay for human Angiotensin II receptor type 1 (AT1) (AID 2283263). The method in brief:
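Hits from a 25 uM duplicate screen (threshold e.g. 30% inhibition) were run in concentration-response with 50 uM top concentration. Displacement of specific radioligand from KAN-TS membrane preparations measured after 3 h by filter scintillation, DMSO as baseline.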
Turning to `CCCCCCCCn1sccc1=O`, the AC50 is 10900 nM (active).
With `CCC[CH2][Sn]([Cl])([CH2]CCC)[CH2]CCC`, the concentration at half-maximal activity (AC50) is 1780 nM (active).
Same read-out and setting: then `[Cl-].[Cl-].[Hg+2]`, with 10700 nM (active).

A further test deals with human Dopamine Receptor D4.4 (DRD4.4), DRD4 (gene 1815) (UniProt P21917). Nature of the test: NVS_GPCR_hDRD4.4: NovaScreen (NVS) G Protein-Coupled Receptor Assay for human Dopamine Receptor D4.4 (DRD4.4) (AID 2283264). As to the method:
(§1) NVS_GPCR_hDRD4.4 is a biochemical, single-readout assay that uses extracted gene-proteins from CHO in a cell-free assay. Measurements were taken 1 hour after chemical dosing in a 96-well plate.NVS_GPCR_hDRD4.4 is one of one assay component(s) measured or calculated from the NVS_GPCR_hDRD4.4 assay. It is designed to make measurements of radioligand binding, a form of binding reporter, as detected with scintillation counting signals by Filter-based radiodetection technology.Data from the assay component NVS_GPCR_hDRD4.4 was analyzed into 1 assay endpoint. This assay endpoint, NVS_GPCR_hDRD4.4, was analyzed in the positive analysis fitting direction relative to DMSO as the negative control and baseline of activity. Using a type of binding reporter, loss-of-signal activity can be used to understand changes in the binding as they relate to the gene DRD4. Furthermore, this assay endpoint can be referred to as a primary readout, because the performed assay has only produced 1 assay endpoint. To generalize the intended target to other relatable targets, this assay endpoint is annotated to the gpcr intended target family, where the subfamily is rhodopsin-like receptor.
(§2) Binding assays used specific radioligands (tritiated, iodinated) with non-radioactive competitive displacement ligands in agonist or antagonist protocols (as indicated) and various reference compounds and inhibitors to titrate specific binding to receptors and transporters. Most enzyme assays (CYPs, kinases, phosphatases, proteases, HDACs) used recombinant protein and specific substrates (fluorescence mostly, some colorimetric and radioactive) and inhibitors, followed by a biochemical separation of substrate and product. All assays for the biochemical HTS were initially run in duplicate at a single concentration (10 uM for CYP450 assays and 25 uM for all others). […] Each assay was run with positive and negative controls, and concurrent controls on every plate. The follow-up (secondary) screen tested active chemical-pairs in concentration series, as well as a few additional assays not tested in the primary screen, some selected negative inactives, and several cases re-run in the concentration series for confirmatory purposes.
Take `Cc1cc(N=Nc2ccccc2C)ccc1N`: the AC50 was 25000 nM (active).
Consider `CCC[CH2][Sn]([Cl])([CH2]CCC)[CH2]CCC`, for which the concentration at half-maximal activity (AC50) was 1830 nM (active).
`[Cl-].[Cl-].[Hg+2]`: the AC50 was 1760 nM (active).
On to `CCOC(=O)[C@]1(c2ccccc2)Oc2ccccc2[C@@H]1N`, for which the half-maximal activity concentration (AC50) is 48.1 nM (active).

The target in the next test is human Endothelin Receptor Type A (ETA), EDNRA (gene 1909) (UniProt P25101). The test is described as follows: NVS_GPCR_hETA: NovaScreen (NVS) G Protein-Coupled Receptor Assay for human Endothelin Receptor Type A (ETA) (AID 2283265). The method in brief:
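Binding of radioligand to membrane protein extracted from SH-SY5Y cells was read by filtration and scintillation after 3 h. Compounds were screened at 25 uM in duplicate, with hits followed up in singleton concentration series to 50 uM.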
For the compound `CCC[CH2][Sn]([Cl])([CH2]CCC)[CH2]CCC`, the AC50 is 695 nM (active).
`[Cl-].[Cl-].[Hg+2]`: the AC50 is 6760 nM (active).
In the case of `CCC(C)c1ccc(O)cc1` (stereo not given), the call was inactive.

In another test the target is human Dopamine Receptor D2 (DRD2), DRD2 (gene 1813) (UniProt P14416). The test is described as follows: NVS_GPCR_hDRD2s: NovaScreen (NVS) G Protein-Coupled Receptor Assay for human Dopamine Receptor D2 (DRD2) (AID 2283266). The method in brief:
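Test compound (25 uM, duplicate in the primary screen; concentration series at follow-up) competed with radioligand for human DRD2 in CHO-derived membrane protein. Filter-based scintillation counting was done 1.5 hours after dosing, with loss of signal analysed against DMSO.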
For the compound `CCCCCCCCn1sccc1=O`, the AC50 was 26000 nM (active).
Turning to `CCC[CH2][Sn]([Cl])([CH2]CCC)[CH2]CCC`, the half-maximal activity concentration (AC50) was 525 nM (active).
In the case of `[O-][Cl+]O`, the result was inactive.
`[Cl-].[Cl-].[Hg+2]`: the AC50 is 354 nM (active).
For `CCOC(=O)[C@]1(c2ccccc2)Oc2ccccc2[C@@H]1N`, the AC50 is 32.3 nM (active).
`N#CC(Br)Br`: the call was inactive.

Another test addresses human Endothelin Receptor Type B (ETB), EDNRB (gene 1910) (UniProt P24530). Nature of the test: NVS_GPCR_hETB: NovaScreen (NVS) G Protein-Coupled Receptor Assay for human Endothelin Receptor Type B (ETB) (AID 2283267). The method in brief: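 Filter-based scintillation readout of radioligand displacement, 4 h, using membranes from human astrocytoma cells. Actives from a 25 uM duplicate screen were retested in concentration-response (top 50 uM) relative to DMSO baseline.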
`CCC[CH2][Sn]([Cl])([CH2]CCC)[CH2]CCC`: the AC50 was 15100 nM (active).
For `[Cl-].[Cl-].[Hg+2]`, the AC50 is 19000 nM (active).
In the case of `OCCCBr`, the compound was classed as inactive.
Regarding `C[C@]12C=CC3=C4CCC(=O)C=C4CC[C@H]3[C@@H]1CC[C@@H]2O`, the outcome was inactive.
Still for that read-out and setting: then `N#CC(Br)Br`, with “inactive”.

A further test deals with D(1A) dopamine receptor (Homo sapiens) (UniProt P21728). The test is described as follows: NVS_GPCR_hDRD1: NovaScreen (NVS) G Protein-Coupled Receptor Assay for human Dopamine Receptor D1 (DRD1) (AID 2283269). The method in brief: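 HEK293-derived receptor preparation; radioligand competitive displacement; 1 h; filtration + scintillation counting. DMSO = negative control/baseline. Primary: 25 uM, duplicate; secondary: concentration–response for actives.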
Chain of D(1A) dopamine receptor (Homo sapiens) (P21728 whole entry, looked up): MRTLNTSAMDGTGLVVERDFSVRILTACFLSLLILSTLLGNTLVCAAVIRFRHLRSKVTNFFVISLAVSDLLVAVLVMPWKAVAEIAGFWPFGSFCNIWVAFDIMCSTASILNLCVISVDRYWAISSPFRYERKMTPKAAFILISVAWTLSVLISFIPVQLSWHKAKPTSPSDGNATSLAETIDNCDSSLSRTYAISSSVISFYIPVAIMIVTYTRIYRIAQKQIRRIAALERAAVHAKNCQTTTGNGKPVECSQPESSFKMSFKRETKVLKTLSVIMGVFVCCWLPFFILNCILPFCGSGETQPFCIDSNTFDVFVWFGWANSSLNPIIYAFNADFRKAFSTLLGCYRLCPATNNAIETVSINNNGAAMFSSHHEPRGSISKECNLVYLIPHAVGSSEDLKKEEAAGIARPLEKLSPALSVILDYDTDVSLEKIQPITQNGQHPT
For the compound `CCCCCCCCn1sccc1=O`, the concentration at half-maximal activity (AC50) is 1320 nM (active).
On the same count and under the same terms, then `CCC[CH2][Sn]([Cl])([CH2]CCC)[CH2]CCC`, with 445 nM (active).
With `N#CC(Br)(Br)C(N)=O`, the outcome was inactive.
Consider `COP(=S)(OC)SCN1C(=O)c2ccccc2C1=O`, for which the half-maximal activity concentration (AC50) was 16800 nM (active).
On to `[Cl-].[Cl-].[Hg+2]`, for which the half-maximal activity concentration (AC50) was 193 nM (active).
In the case of `Cc1cccc(N)c1N`, the AC50 was 12100 nM (active).
On the same count and under the same terms, the figure for `CCOC(=O)[C@]1(c2ccccc2)Oc2ccccc2[C@@H]1N` is 2660 nM (active); for `O=C(N[C@H](c1ccccc1)[C@@H]1CN2CCC1CC2)c1c(Cl)ccc(C(F)(F)F)c1Cl` it is 37500 nM (active).
As for `O=[N+]([O-])c1ccc(Oc2ccc(Cl)cc2Cl)cc1`, the compound was classed as inactive.

A further test deals with Muscarinic acetylcholine receptor M1 (Homo sapiens) (UniProt P11229). Nature of the test: NVS_GPCR_hM1: NovaScreen (NVS) G Protein-Coupled Receptor Assay for human Muscarinic, M1 Receptor (AID 2283270). As to the method: as §1, with “NVS_GPCR_hM1” for “NVS_GPCR_hDRD4.4”, “plate.NVS_GPCR_hM1” for “plate.NVS_GPCR_hDRD4.4”, “NVS_GPCR_hM1,” for “NVS_GPCR_hDRD4.4,”, “CHRM1.” for “DRD4.”
Chain of Muscarinic acetylcholine receptor M1 (Homo sapiens) (P11229 whole entry, looked up): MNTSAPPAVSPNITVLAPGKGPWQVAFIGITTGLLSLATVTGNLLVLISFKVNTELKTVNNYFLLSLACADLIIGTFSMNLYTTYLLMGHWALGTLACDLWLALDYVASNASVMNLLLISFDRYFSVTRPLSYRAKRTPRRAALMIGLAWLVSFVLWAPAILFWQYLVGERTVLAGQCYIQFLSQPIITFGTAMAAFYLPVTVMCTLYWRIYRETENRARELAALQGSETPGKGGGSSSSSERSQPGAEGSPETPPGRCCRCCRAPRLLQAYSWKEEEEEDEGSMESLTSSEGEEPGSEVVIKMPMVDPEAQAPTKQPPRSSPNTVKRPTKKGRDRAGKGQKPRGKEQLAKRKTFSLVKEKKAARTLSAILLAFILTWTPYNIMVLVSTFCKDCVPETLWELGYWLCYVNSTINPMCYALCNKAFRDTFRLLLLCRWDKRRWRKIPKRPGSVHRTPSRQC
as §2
`CCC[CH2][Sn]([Cl])([CH2]CCC)[CH2]CCC`: the AC50 is 1860 nM (active).
For the compound `[Cl-].[Cl-].[Hg+2]`, the concentration at half-maximal activity (AC50) is 1470 nM (active).
For the compound `O=C(Oc1ccc(Br)cc1)N1CCN2CCC1CC2`, the AC50 was 12500 nM (active).
Regarding `CCOC(=O)[C@]1(c2ccccc2)Oc2ccccc2[C@@H]1N`, the AC50 is 6040 nM (active).
For `O=C(N[C@H](c1ccccc1)[C@@H]1CN2CCC1CC2)c1c(Cl)ccc(C(F)(F)F)c1Cl`, the call was inactive.

Broadly, the AC50 is the concentration at which the activity in the assay is half-maximal.
